Reference: PubChem BioAssay (Tox21)
Inconclusive results are not listed. Where a call stands in place of a potency, no number is given. A number with no mark means an inactive call. The source made the active and inactive calls. Calls come from the whole dose curve.

Target: 5-hydroxytryptamine receptor 2A (Homo sapiens) (UniProt P28223)
Assay: 5-hydroxytryptamine receptor 2A (HTR2A) small molecule antagonists, cell-based qHTS assay (AID 1963586); note: nearly all actives have a fitted effect of over 45% in size
Details: HTR2A-CHO cells, DOI-induced calcium flux, fluorescence; series mostly up to 61.5 µM
Text: National Center for Advancing Translational Sciences [NCATS]
Division of Preclinical Innovation [DPI]
U.S. Environmental Protection Agency [EPA]
National Institutes of Environmental Health Sciences [NIEHS]
National Toxicology Program [NTP]
U.S. Food and Drug Administration [FDA]
The HTR2A receptor is a subtype of the 5-HT2 receptor that belongs to the serotonin receptor family and is a G protein-coupled receptor (GPCR). The HTR2A-CHO cell line stably expressing human 5-hydroxytryptamine receptor 2A (HTR2A) can be used for screening antagonists of interactions between 5-HT2 and its ligands. The HTR2A-CHO calcium flux assay is a homogeneous fluorescence-based assay for detecting the intracellular calcium level using FDSS kinetic plate reader system.
Tox21 Assay Protocol Summary:
HTR2A-CHO cells were dispensed at 2000 cells/3uL/well in 1536-well black-clear bottom plates using a Multidrop Dispenser. After the assay plates were incubated at a 37 C/5% CO2 incubator for 18 h, 3 uL of Dye Loading Buffer was transferred to the assay plate by a Flying Reagent Dispenser. The assay plates were incubated at 37 C for 1h. For antagonist mode, 23 nL of compounds dissolved in DMSO, positive controls or DMSO only was transferred to the assay plate by a pin tool. After 5 min incubation at room temperature, 1.5 uL of 4-Iodo-2,5-dimethoxy-alpha-methylbenzeneethanamine hydrochloride (DOI) at 4nM was added to each well. The fluorescence intensity in the plates was measured using FDSS 7000EX kinetic plate reader for 3 min at 1 sec intervals.

Chain of 5-hydroxytryptamine receptor 2A (Homo sapiens) (P28223 whole entry, looked up): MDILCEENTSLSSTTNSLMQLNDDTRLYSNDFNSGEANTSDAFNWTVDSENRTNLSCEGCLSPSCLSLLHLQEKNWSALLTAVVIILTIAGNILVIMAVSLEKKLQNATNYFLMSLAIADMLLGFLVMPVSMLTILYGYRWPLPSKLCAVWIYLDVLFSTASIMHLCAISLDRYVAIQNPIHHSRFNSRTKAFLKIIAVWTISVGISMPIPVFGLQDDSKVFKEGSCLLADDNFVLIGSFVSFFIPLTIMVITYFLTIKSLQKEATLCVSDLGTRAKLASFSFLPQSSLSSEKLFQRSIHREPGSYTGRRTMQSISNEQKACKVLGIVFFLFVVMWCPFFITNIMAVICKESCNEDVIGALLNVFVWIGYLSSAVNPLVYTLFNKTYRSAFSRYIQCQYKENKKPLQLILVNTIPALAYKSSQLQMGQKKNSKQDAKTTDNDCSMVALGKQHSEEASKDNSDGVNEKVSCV

Question: With `Cn1c(CCCC(=O)O)nc2cc(N(CCCl)CCCl)ccc21` as the molecule, how does the Potency read?
Answer: inactive

Question: With `CC(C)(N)Cc1ccc(Cl)cc1` as the molecule, how does the Potency read?
Answer: inactive

Question: How did the Potency turn out when `O=[Se]=O` was run?
Answer: inactive

Question: `O=[N+]([O-])c1cccc2cccnc12` was tested. Which Potency did it give?
Answer: inactive

Question: With `CCOc1nc(C(Cl)(Cl)Cl)ns1` as the molecule, how does the Potency read?
Answer: inactive

Question: With `CN1COCN(Cc2cnc(Cl)s2)/C1=N\[N+](=O)[O-]` as the molecule, how does the Potency read?
Answer: inactive

Question: With `COP(=S)(OC)Oc1cc(Cl)c(Br)cc1Cl` as the molecule, how does the Potency read?
Answer: inactive

Question: How did the Potency turn out when `Nc1ccc(N=Nc2ccccc2)cc1` was run?
Answer: inactive

Question: With `CNC(=O)Oc1cc(C)c(N(C)C)c(C)c1` as the molecule, how does the Potency read?
Answer: inactive

Question: For `CC1(C(=O)Nc2ccc(O)c(Cl)c2Cl)CCCCC1`, which Potency is on record?
Answer: inactive

Question: For `C=CC(=O)OCC(C)O` (stereo not given), which Potency is on record?
Answer: inactive

Question: With `Nc1c(Cl)c(Cl)c(Cl)c(Cl)c1Cl` as the molecule, how does the Potency read?
Answer: inactive

Question: `CC[C@H](O)C(C[C@H](C)N(C)C)(c1ccccc1)c1ccccc1` was tested. Which Potency did it give?
Answer: inactive

Question: For `CCCCC(O)(Cn1cncn1)c1ccc(Cl)cc1Cl` (stereo not given), which Potency is on record?
Answer: inactive

Question: For `CC(C)(C)C(O)C(Oc1ccc(-c2ccccc2)cc1)n1cncn1` (stereo not given), which Potency is on record?
Answer: inactive

Question: With `CC(C)(C)C(=O)C(Oc1ccc(Cl)cc1)n1cncn1` (stereo not given) as the molecule, how does the Potency read?
Answer: inactive

Question: `O=C(OC1CCCCC1)c1ccccc1C(=O)OC1CCCCC1` was tested. Which Potency did it give?
Answer: inactive

Question: Which Potency does the source give for `[Cl-].[Cl-].[Cl-].[Yb+3]` here?
Answer: inactive

Question: Which Potency does the source give for `Clc1ccccc1` here?
Answer: inactive

Question: `CCN(CC)c1nc(C)cc(OP(=S)(OC)OC)n1` was tested. Which Potency did it give?
Answer: inactive

Question: With `O=c1[nH]c2ccccc2o1` as the molecule, how does the Potency read?
Answer: inactive

Question: With `CC(=O)OCC1=C(C(=O)O)N2C(=O)[C@@H](N)[C@H]2SC1` as the molecule, how does the activity, negative = inhibition read?
Answer: 10.6% [at 12.7 µM]

Question: `CC(=O)[C@H]1CC[C@H]2[C@@H]3CC[C@H]4C[C@H](O)CC[C@]4(C)[C@H]3C(=O)C[C@]12C` was tested. Which Potency did it give?
Answer: inactive

Question: With `Cc1nc2ccccc2c(=O)n1-c1ccccc1Cl` as the molecule, how does the Potency read?
Answer: inactive

Question: With `CCCCCCCCCC[N+](C)(C)CCCCCCCCCC` as the molecule, how does the Potency read?
Answer: inactive

Question: For `ClC1=C(Cl)[C@]2(Cl)[C@@H]3[C@@H](Cl)[C@H]4O[C@H]4[C@@H]3C1(Cl)C2(Cl)Cl`, which Potency is on record?
Answer: inactive

Question: Which Potency does the source give for `N#CC(CCc1ccc(Cl)cc1)(Cn1cncn1)c1ccccc1` (stereo not given) here?
Answer: inactive

Question: How did the Potency turn out when `Clc1ccc(-c2ccccc2)cc1` was run?
Answer: inactive

Question: `Oc1cc(Cl)c(Cl)c(Cl)c1` was tested. Which Potency did it give?
Answer: inactive

Question: For `Oc1cccc(Cl)c1Cl`, which Potency is on record?
Answer: inactive

Question: `Cc1ccc(N(SC(F)(Cl)Cl)S(=O)(=O)N(C)C)cc1` was tested. Which Potency did it give?
Answer: inactive

Question: With `Oc1ccc(C2(c3ccc(O)cc3)c3ccccc3-c3ccccc32)cc1` as the molecule, how does the Potency read?
Answer: inactive

Question: `COc1cc(C=O)cc2c1[C@H](COC(N)=O)[C@]1(OC(C)=O)ON2C[C@H]2[C@@H]1N2C(C)=O` was tested. Which Potency did it give?
Answer: inactive

Question: How did the Potency turn out when `Oc1ccc2ccc3cccc4ccc1c2c34` was run?
Answer: inactive

Question: For `O=C(CCCCl)c1ccc(F)cc1`, which Potency is on record?
Answer: inactive

Question: `CCC(=O)c1ccc(Cl)cc1` was tested. Which Potency did it give?
Answer: inactive

Question: Which Potency does the source give for `CC(C)CP(=S)(S)CC(C)C` here?
Answer: inactive

Question: For `CNCC(=O)c1ccc(O)c(O)c1`, which Potency is on record?
Answer: inactive

Question: `CC(C)(C)OO` was tested. Which Potency did it give?
Answer: inactive

Question: `N#CCCC(Br)(C#N)CBr` (stereo not given) was tested. Which Potency did it give?
Answer: inactive
